# ± gives the standard deviation of the averaged measurements. About 5,400 targets were measured; listed, in parts, are those with the largest changes and a random draw of the rest.
# Biological target: T1, B1ALK7|Q14155-1|Q14155-5 (UniProt Q14155)
# T1 sequence (whole entry): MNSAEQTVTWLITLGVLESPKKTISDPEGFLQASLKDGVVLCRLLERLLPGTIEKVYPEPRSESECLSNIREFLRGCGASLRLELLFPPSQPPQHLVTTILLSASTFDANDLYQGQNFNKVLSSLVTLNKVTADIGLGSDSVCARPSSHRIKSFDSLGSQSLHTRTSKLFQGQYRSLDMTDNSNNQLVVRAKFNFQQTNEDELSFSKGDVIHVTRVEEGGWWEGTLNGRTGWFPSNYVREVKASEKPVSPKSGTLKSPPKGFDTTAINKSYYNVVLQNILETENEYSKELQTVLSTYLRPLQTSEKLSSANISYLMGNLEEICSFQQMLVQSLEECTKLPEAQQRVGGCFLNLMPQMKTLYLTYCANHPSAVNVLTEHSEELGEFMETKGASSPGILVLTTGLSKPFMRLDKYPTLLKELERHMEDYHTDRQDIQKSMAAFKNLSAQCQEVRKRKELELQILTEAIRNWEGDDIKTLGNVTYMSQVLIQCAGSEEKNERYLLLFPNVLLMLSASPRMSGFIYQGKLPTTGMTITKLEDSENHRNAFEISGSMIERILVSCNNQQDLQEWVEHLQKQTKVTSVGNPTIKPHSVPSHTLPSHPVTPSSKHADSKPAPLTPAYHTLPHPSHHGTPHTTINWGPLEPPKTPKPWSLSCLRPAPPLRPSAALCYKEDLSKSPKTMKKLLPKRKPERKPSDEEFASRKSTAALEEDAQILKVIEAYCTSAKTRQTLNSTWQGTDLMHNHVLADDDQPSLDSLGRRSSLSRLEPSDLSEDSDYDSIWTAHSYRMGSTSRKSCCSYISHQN
# Assay: NP40-soluble protein abundance relative to vehicle (solubility fold change) (ratio); higher = more soluble protein in presence of GTP
# Procedure: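 Solubility proteome profiling in Jurkat crude lysate. Lysate was treated with Mg-GTP (0.1-10 mM) for 10 min at room temperature and 3 min at 37 °C, then solubilised with 0.8% NP40 and benzonase, followed by ultracentrifugation. Proteins were quantified by TMT10 LC-MS/MS; the value is the NP40-soluble abundance relative to the NP40-processed vehicle, from 3 independent experiments.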
structure (smiles),measurement,setting,value
Nc1nc2c(ncn2[C@@H]2O[C@H](COP(=O)(O)OP(=O)(O)OP(=O)(O)O)[C@@H](O)[C@H]2O)c(=O)[nH]1 [guanosine triphosphate],NP40-soluble protein abundance,concentration: 0.1mM,0.994 ± 0.036
same,NP40-soluble protein abundance,concentration: 0.5mM,0.9903 ± 0.0023
same,NP40-soluble protein abundance,concentration: 1mM,1.004 ± 0.007
same,NP40-soluble protein abundance,concentration: 2mM,1.01 ± 0.028
same,NP40-soluble protein abundance,concentration: 4mM,0.996 ± 0.015
same,NP40-soluble protein abundance,concentration: 6mM,0.9797 ± 0.0044
same,NP40-soluble protein abundance,concentration: 8mM,1 ± 0.033
same,NP40-soluble protein abundance,concentration: 10mM,0.977 ± 0.046

# Source: the supplement of paper PMC6411743
